Results from PubChem BioAssay (Tox21).
Records with an inconclusive call do not appear. Active and inactive are the calls of the source. Unless noted, the call rests on the fitted dose curve; in most records, active means well fitted curve in the direction sought with a large enough effect in the repeat runs; inconclusive means weak or mixed curves; inactive means no such curve, though single readings can be large; an effect the other way counts as inactive or inconclusive.

What was measured:
[1] = A CellTox Green Cytotoxicity Assay to monitor cytotoxicity in HepG2 cells - 24 hour (AID 1224878); further: nearly all actives have a fitted effect of over 45% in size
How it was run: (§1)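 Real-time cytotoxicity: fluorescence of a cell-impermeant cyanine dye binding DNA of dead HepG2 cells, measured repeatedly (0–40 h) during compound exposure at 37 C. Cells seeded 600/well with reagent, dosed after 5 h.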

[2] = A CellTox Green Cytotoxicity Assay to monitor cytotoxicity in HepG2 cells - 40 hour (AID 1224879); further: nearly all actives have a fitted effect of over 40% in size
How it was run: as §1

[3] = qHTS RealTime-Glo MT Cell Viability Assay in HEK293 cells - 0 hour (AID 1224880); further: top concentration of the series differs between compounds; nearly all actives have a fitted effect of over 45% in size
How it was run: (§2)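 Luminescence, which tracks viable cell number through reduction of the prosubstrate to a NanoLuc substrate, was read over continuous 37 C culture. Cells (600/well) were premixed with reagent and rested 5 h before 23 nL of compound in DMSO was pinned.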

[4] = A CellTox Green Cytotoxicity Assay to monitor cytotoxicity in HEK293 cells - 32 hour (AID 1224881); further: nearly all actives have a fitted effect of over 40% in size
How it was run: (§3)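 Fluorescence from a DNA-binding dye excluded by viable cells was measured repeatedly in the same HEK293 wells (600 cells/well) during continuous compound exposure at 37 C. Each assay gives one read point: 0, 8, 16, 24, 32 or 40 h.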

[5] = A CellTox Green Cytotoxicity Assay to monitor cytotoxicity in HepG2 cells - 0 hour (AID 1224882); further: nearly all actives have a fitted effect of over 35% in size
How it was run: as §1

[6] = A CellTox Green Cytotoxicity Assay to monitor cytotoxicity in HepG2 cells - 32 hour (AID 1224883); further: nearly all actives have a fitted effect of over 50% in size
How it was run: as §1

[7] = A CellTox Green Cytotoxicity Assay to monitor cytotoxicity in HEK293 cells - 8 hour (AID 1224884); further: nearly all actives have a fitted effect of over 35% in size
How it was run: as §3

[8] = qHTS RealTime-Glo MT Cell Viability Assay in HepG2 cells - 16 hour (AID 1224885); further: nearly all actives have a fitted effect of over 50% in size
How it was run: (§4)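 Viability was tracked continuously by NanoLuc luminescence from prosubstrate reduced by living HepG2 cells, at successive time points over 40 h of compound exposure. Cells with reagent were preincubated 5 h at 37 °C before compound addition.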

[9] = qHTS RealTime-Glo MT Cell Viability Assay in HEK293 cells - 24 hour (AID 1224886); further: top concentration of the series differs between compounds; nearly all actives have a fitted effect of over 50% in size
How it was run: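 Viability tracked continuously by luminescence as live cells reduce a prosubstrate for NanoLuc; HEK293 cells preincubated 5 h, compound-treated at 37 C, and read at 0, 8, 16, 24, 32 and 40 h.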

[10] = qHTS RealTime-Glo MT Cell Viability Assay in HEK293 cells - 8 hour (AID 1224887); further: top concentration of the series differs between compounds; nearly all actives have a fitted effect of over 50% in size
How it was run: as §2

[11] = A CellTox Green Cytotoxicity Assay to monitor cytotoxicity in HEK293 cells - 16 hour (AID 1224888); further: nearly all actives have a fitted effect of over 35% in size
How it was run: as §3

[12] = qHTS RealTime-Glo MT Cell Viability Assay in HepG2 cells - 0 hour (AID 1224889); further: nearly all actives have a fitted effect of over 50% in size
How it was run: as §4

[13] = A CellTox Green Cytotoxicity Assay to monitor cytotoxicity in HepG2 cells - 8 hour (AID 1224890); further: nearly all actives have a fitted effect of over 45% in size
How it was run: as §1

[14] = qHTS assay to identify small molecule antagonists of the estrogen receptor alpha (ER-alpha) signaling pathway using the BG1 cell line in the presence of 0.1 nM 17-beta-estradiol - cell viability counter screen (AID 1259241); further: nearly all actives have a fitted effect of over 40% in size
How it was run: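 In this screen, hormone-deprived VM7Luc4E2 cells were seeded at 4,000 per well, dosed with compound and 0.1 nM estradiol final, and incubated 22 hr at 37C and 5% CO2; fluorogenic live-cell protease signal reported viability.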

[15] = qHTS assay to identify small molecule antagonists of the androgen receptor (AR) signaling pathway using the MDA cell line in the presence of 0.5 nM R1881 - cell viability counter screen (AID 1259242); further: nearly all actives have a fitted effect of over 45% in size
How it was run: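 Live-cell protease activity was measured by CellTiter-Fluor fluorescence after 30 min. Before that, MDA-kb2 MMTV-luciferase cells had 16 hr at 37C without CO2, exposed to test compounds and 0.5 nM R1881 final.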

[16] = target: Androgen receptor (Homo sapiens) (UniProt P10275); experiment: qHTS assay to identify small molecule antagonists of the androgen receptor (AR) signaling pathway using the MDA cell line in the presence of 0.5 nM R1881 (AID 1259243); further: nearly all actives have a fitted effect of over 50% in size
How it was run: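 Luminescent reporter readout (ONE-Glo, 30 min, room temperature) after 16 hr co-treatment of MDA-kb2 cells with test compounds and 0.5 nM R1881 final, at 37C without CO2. The MMTV-driven luciferase responds to both AR and GR.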

[17] = target: Estrogen receptor (Homo sapiens) (UniProt P03372); experiment: qHTS assay to identify small molecule antagonists of the estrogen receptor alpha (ER-alpha) signaling pathway using the BG1 cell line in the presence of 0.1 nM 17-beta-estradiol (AID 1259244); further: nearly all actives have a fitted effect of over 50% in size
How it was run: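 Luciferase luminescence (ONE-Glo, 30 min at room temperature) was read after 22 hr at 37C exposure to compounds plus 17beta-estradiol at 0.1 nM final. Cells were VM7Luc4E2 with endogenous ER-alpha and an ERE-driven luciferase, pre-cultured 5 days in hormone-depleted medium.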

[18] = qHTS assay to identify small molecule HDAC inhibitors (AID 1259364)
How it was run: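 Luminescence read after 30 min room-temperature HDAC-Glo incubation measures cellular class I/II HDAC activity. Compounds were applied for 2 hr at 37 C to HCT-116 wild-type cells seeded the day before.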

[19] = qHTS assay to identify small molecule HDAC inhibitors - cell viability counter screen (AID 1259365)
How it was run: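 Measured quantity is CellTiter-Glo luminescence from wild-type HCT-116 cells after compound incubation of 2hr at 37C, 5% CO2; reagent developed 30min at room temperature.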

[20] = qHTS assay to identify small molecule phospholipidosis (PLD) inducers (AID 1259344; active means well fitted curve in the direction sought with a large enough effect; an effect the other way counts as inactive or inconclusive)
How it was run: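 Read-out is LipidTOX Red fluorescence (ex 595/em 615) imaged in HepG2 cells after 24 h compound exposure at 37 C, with Hoechst nuclear counterstain (ex 352/em 461) allowing per-cell normalisation.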

Measured: Potency

Chain of Androgen receptor (Homo sapiens) (P10275 whole entry, looked up): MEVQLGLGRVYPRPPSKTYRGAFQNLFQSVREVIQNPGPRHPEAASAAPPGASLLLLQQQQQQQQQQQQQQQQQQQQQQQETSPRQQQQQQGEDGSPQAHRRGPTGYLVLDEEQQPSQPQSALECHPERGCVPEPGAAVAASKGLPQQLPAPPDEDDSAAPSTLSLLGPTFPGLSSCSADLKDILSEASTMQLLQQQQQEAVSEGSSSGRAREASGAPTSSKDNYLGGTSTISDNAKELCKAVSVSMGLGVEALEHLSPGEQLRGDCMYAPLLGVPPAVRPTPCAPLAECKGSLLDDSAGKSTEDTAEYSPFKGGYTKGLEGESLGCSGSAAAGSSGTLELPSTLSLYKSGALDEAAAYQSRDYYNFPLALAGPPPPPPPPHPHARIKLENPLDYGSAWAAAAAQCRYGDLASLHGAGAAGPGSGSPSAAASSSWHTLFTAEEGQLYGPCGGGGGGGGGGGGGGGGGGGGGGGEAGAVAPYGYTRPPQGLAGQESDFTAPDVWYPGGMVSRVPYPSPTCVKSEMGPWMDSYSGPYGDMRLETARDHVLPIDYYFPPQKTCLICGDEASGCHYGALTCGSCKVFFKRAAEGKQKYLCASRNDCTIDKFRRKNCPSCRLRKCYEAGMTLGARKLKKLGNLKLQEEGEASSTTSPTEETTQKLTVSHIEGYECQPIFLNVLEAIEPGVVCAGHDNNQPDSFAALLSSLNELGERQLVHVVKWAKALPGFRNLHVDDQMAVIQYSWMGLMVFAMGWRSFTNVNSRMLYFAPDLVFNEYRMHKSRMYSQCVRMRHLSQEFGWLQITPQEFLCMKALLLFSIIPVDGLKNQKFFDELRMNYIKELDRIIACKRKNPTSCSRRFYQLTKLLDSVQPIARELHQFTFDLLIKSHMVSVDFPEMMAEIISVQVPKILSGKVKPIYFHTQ
Chain of Estrogen receptor (Homo sapiens) (P03372 whole entry, looked up): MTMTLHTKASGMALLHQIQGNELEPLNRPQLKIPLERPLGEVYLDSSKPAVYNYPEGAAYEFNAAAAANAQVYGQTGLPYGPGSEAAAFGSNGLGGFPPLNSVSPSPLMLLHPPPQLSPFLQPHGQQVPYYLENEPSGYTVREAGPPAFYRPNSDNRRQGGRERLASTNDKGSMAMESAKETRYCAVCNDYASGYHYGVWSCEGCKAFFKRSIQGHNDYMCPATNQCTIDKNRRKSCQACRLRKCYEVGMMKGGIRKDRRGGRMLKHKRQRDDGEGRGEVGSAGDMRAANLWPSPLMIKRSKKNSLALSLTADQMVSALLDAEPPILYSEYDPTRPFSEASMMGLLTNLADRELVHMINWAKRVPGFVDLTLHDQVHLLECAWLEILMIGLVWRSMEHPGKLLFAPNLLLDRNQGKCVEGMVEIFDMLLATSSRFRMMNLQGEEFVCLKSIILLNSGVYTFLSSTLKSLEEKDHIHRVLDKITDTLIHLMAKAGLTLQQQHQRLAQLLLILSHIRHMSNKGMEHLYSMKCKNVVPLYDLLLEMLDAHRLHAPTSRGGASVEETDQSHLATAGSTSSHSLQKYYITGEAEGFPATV

C/C(Cl)=C/CCl
inactive: [1] | [2] | [3] | [4] | [5] | [6] | [7] | [8] | [9] | [10] | [11] | [12] | [13] | [14] | [15] | [16] | [17] | [18] | [19]

O=S(=O)(O)c1ccc(Cl)cc1
inactive: [1] | [2] | [3] | [4] | [5] | [6] | [7] | [8] | [9] | [10] | [11] | [12] | [13] | [14] | [15] | [17] | [19]

O=S(=O)(O)CC(O)CCl (centres undefined)
inactive: [1] | [2] | [3] | [4] | [5] | [6] | [7] | [8] | [9] | [10] | [11] | [12] | [13] | [14] | [15] | [17] | [18] | [19]

Cc1ccccc1OCC(=O)O
inactive: [1] | [2] | [3] | [4] | [5] | [6] | [7] | [8] | [9] | [10] | [11] | [12] | [13] | [14] | [15] | [17] | [18] | [19]

CC(=O)Nc1ccc(OCCOCCOc2ccc(NC(C)=O)cc2)cc1
inactive: [1] | [2] | [3] | [4] | [5] | [6] | [7] | [8] | [9] | [10] | [11] | [12] | [13] | [14] | [15] | [17] | [20] | [18] | [19]

CC(=O)OC/C=C(/C)CCC=C(C)C
inactive: [1] | [2] | [3] | [4] | [5] | [6] | [7] | [8] | [9] | [10] | [11] | [12] | [13] | [14] | [15] | [17] | [19]

Cc1cc(C)c(N)c(Cl)c1
inactive: [1] | [2] | [3] | [4] | [5] | [6] | [7] | [8] | [9] | [10] | [11] | [12] | [13] | [14] | [15] | [17] | [18] | [19]

CN(C)CCC[C@@]1(c2ccc(F)cc2)OCc2cc(C#N)ccc21
inactive: [1] | [2] | [3] | [4] | [5] | [6] | [7] | [8] | [9] | [10] | [11] | [12] | [13] | [14] | [15] | [17] | [20] | [18] | [19]

O=C(O)Cc1ccccc1Oc1ccc(Cl)cc1Cl
inactive: [1] | [2] | [3] | [4] | [5] | [6] | [7] | [8] | [9] | [10] | [11] | [12] | [13] | [14] | [15] | [17] | [20] | [18] | [19]

C/C=C(\C)C(=O)OC/C=C(\C)CCC=C(C)C
inactive: [1] | [2] | [3] | [4] | [5] | [6] | [7] | [8] | [9] | [10] | [11] | [12] | [13] | [14] | [15] | [17]

CC(C)CC(O)Cc1ccccc1 (centres undefined)
inactive: [1] | [2] | [3] | [4] | [5] | [6] | [7] | [8] | [9] | [10] | [11] | [12] | [13] | [14] | [15] | [16] | [17] | [19]

CC(C)(C)C(=O)NCCCC(=O)O
inactive: [1] | [2] | [3] | [4] | [5] | [6] | [7] | [8] | [9] | [10] | [11] | [12] | [13] | [14] | [15] | [17] | [20] | [18] | [19]

c1coc(Cn2cccc2)c1
inactive: [1] | [2] | [3] | [4] | [5] | [6] | [7] | [8] | [9] | [10] | [11] | [12] | [13] | [14] | [15] | [17] | [18] | [19]

COCc1nnc(-c2ccc[n+]([O-])c2)n1-c1c(Cl)c(Cl)cc2[nH]c(=O)c(=O)[nH]c12
inactive: [1] | [2] | [3] | [4] | [5] | [6] | [7] | [8] | [9] | [10] | [11] | [12] | [13] | [14] | [15] | [16] | [17] | [18] | [19]

CCc1ccc(CC)cc1
inactive: [1] | [2] | [3] | [4] | [5] | [6] | [7] | [8] | [9] | [10] | [11] | [12] | [13] | [14] | [15] | [17] | [18] | [19]

C[C@@H]1CCC[C@H](C)N1CCCC(O)(c1ccccc1)c1ccccn1 (some centres undefined)
inactive: [1] | [2] | [3] | [4] | [5] | [6] | [7] | [8] | [9] | [10] | [11] | [12] | [13] | [14] | [15] | [16] | [18]
